# ChEMBL document CHEMBL1961873, “Compounds: GSK PKIS; Assays: Nanosyn kinase panel” (2012)
# Target: T1, Serine/threonine-protein kinase D2 (Homo sapiens) (UniProt Q9BZL6)
# T1 sequence (whole entry): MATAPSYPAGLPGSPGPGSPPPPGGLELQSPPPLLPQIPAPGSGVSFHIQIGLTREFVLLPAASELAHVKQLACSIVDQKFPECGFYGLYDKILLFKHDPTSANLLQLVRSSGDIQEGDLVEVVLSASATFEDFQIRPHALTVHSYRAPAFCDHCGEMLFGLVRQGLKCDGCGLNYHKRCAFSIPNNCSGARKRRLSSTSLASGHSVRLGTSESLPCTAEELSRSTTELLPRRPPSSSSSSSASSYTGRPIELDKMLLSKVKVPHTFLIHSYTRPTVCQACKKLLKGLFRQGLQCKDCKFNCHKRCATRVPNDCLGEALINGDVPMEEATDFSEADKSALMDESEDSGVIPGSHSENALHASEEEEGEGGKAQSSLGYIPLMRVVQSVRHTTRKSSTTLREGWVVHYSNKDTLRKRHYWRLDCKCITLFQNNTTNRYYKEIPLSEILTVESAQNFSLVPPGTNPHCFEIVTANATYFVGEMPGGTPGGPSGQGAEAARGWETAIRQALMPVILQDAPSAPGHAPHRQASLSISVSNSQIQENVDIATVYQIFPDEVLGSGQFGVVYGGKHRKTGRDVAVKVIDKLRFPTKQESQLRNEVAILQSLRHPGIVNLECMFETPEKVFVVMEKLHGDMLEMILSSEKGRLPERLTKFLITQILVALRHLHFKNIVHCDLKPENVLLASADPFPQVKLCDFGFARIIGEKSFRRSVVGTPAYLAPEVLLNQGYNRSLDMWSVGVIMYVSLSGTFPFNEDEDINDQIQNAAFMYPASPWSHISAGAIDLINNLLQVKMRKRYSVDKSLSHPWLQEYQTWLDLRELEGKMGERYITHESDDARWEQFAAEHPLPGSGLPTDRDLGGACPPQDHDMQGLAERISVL
# Settings: at 0.1 µM
# 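Further: reported percent inhibition values are means, part of the GSK PKIS kinase panel screen.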
row,Structure (SMILES),inhibition
1,COc1ccc(-c2coc3ncnc(N)c23)cc1,4.87%
2,Cc1cc(O)cc(C)c1/C=C/c1cncc(-c2nn[nH]n2)c1,2.35%
3,NCc1ccc(-c2nc(-c3ccc(Cl)c(O)c3)c(-c3ccncc3)[nH]2)cc1,1.57%
4,Cc1ccc(C(=O)NC2CCCCC2)cc1-c1ccc(C(=O)NCC2CC2)cc1,1.98%
5,COc1cccc(-n2ncc3c(N/N=C/c4cccc(F)c4)ncnc32)c1,-1.06%
6,[O-][S+]1CCN(Cc2ccc(-c3ccc4ncnc(Nc5ccc(OCc6ccccc6)c(F)c5)c4c3)o2)CC1,3.5%
7,COc1cc2c(cc1Nc1nc(N3CCc4ccccc43)c3cc[nH]c3n1)N(C(=O)CN(C)C)CC2,1.71%
8,COc1cc2ncn(-c3cc(OCc4ccccc4Cl)c(C(N)=O)s3)c2cc1OC,-0.54%
9,COc1ccccc1Nc1ncc(-c2ccccc2)o1,3.84%
10,c1cnn2ncc(-c3ccnc(Nc4ccc5c(c4)OCCO5)n3)c2c1,5.55%
11,CS(=O)(=O)CCN(CC#N)Cc1ccc(-c2ccc3ncnc(Nc4ccc(OCc5cccc(F)c5)c(Cl)c4)c3c2)o1,-2.89%
12,CS(=O)(=O)CCNCc1ccc(-c2ccc3ncnc(Nc4ccc(OCc5cccc(F)c5)c(C(F)(F)F)c4)c3c2)o1,4.63%
13,COc1ccc(-c2nn3ncccc3c2-c2ccnc(Nc3ccc(Cl)c(C(F)(F)F)c3)n2)cc1,2.47%
14,CCn1c(-c2nonc2N)nc2ccncc21,1.34%
15,Nc1ncnc2occ(-c3ccc(NC(=O)Nc4cccc(C(F)(F)F)c4)cc3)c12,5.02%
16,CC(C)=Cc1cccc2c1/C(=N/Nc1ccc(S(N)(=O)=O)cc1)C(=O)N2,-0.05%
17,Fc1cccc(COc2ccc(Nc3ncnc4cc(-c5ccc[nH]5)sc34)cc2Cl)c1,-0.92%

row,Structure (SMILES),inhibition
1,CCN1CCC(CC(=O)Nc2n[nH]c3nc(-c4cccs4)c(Br)cc23)CC1,-2.1%
2,NC(=O)c1ccc(-c2nc(-c3ccccn3)c(-c3ccc4c(c3)OCO4)[nH]2)cc1,2.87%
3,CCn1c(-c2nonc2N)nc2c(C#CC(C)(C)O)nc(OC[C@@H](N)c3ccccc3)cc21,-0.26%
4,CCn1c(-c2nonc2N)nc2cncc(C(=O)N3CC[C@H](N)C3)c21,6.65%
5,Cc1ccc(NC(=O)c2ccnc(N3CCCC3)c2)cc1-c1ccc(C(=O)NCC2CC2)cc1,2.95%
6,COc1cc(C)c(NC(=O)CN(C)C)cc1Nc1nc(Nc2cccc(F)c2C(N)=O)c2cc[nH]c2n1,3.43%
7,CCn1c(-c2nonc2N)nc2cnc(Oc3cccc(NC(=O)c4ccc(OCCN5CCOCC5)cc4)c3)cc21,3.04%
8,Nc1nc(-c2ccc3c(c2)C(=Cc2cc(Br)c(O)c(Br)c2)C(=O)N3)cs1,-2.06%
9,COc1ccc(-c2ccncc2)cc1C(N)=O,4.91%
10,CC1=C(C(=O)Nc2ccc3[nH]ncc3c2)C(c2ccc(Cl)c(Cl)c2)CC(=O)N1 (centres undefined),1.41%
11,Fc1cccc(COc2ccc(Nc3ncnc4sc(-c5cccs5)cc34)cc2Cl)c1,-1.32%
12,CN1CCC(C(=O)Nc2n[nH]c3nnc(-c4ccccc4)cc23)CC1,4.78%
13,Cc1nn(C)c2cc(N(C)c3ccnc(Nc4cccc(S(N)(=O)=O)c4)n3)ccc12,3.66%
14,COC(=O)Nc1nc2cc(Oc3ccc(NC(=O)Nc4cccc(C(=O)O)c4)cc3)ccc2[nH]1,-3.05%
15,CS(=O)(=O)CCNCc1nc(-c2ccc3ncnc(Nc4ccc(F)c(Cl)c4)c3c2)cs1,0.4%
16,CS(=O)(=O)CCNCc1ccc(-c2ccc3ncnc(Nc4ccc(OCc5ccccc5)c(Cl)c4)c3c2)o1,-0.95%
17,COC(=O)Nc1nc2cc(Oc3cccc(NC(=O)Nc4cc(C(F)(F)F)ccc4F)c3)ccc2[nH]1,0.66%
